Jurkat NFkB inh: inhibitors of induced NF-kB luciferase reporter, primary screen, TCR NF-kB activation inhibitor project, cell-based, luminescence, uHTS; Jurkat, PMA/ionomycin-induced NF-kB luciferase reporter; inhibition, % at 4 µM; hit rate 0.53% among 330,000; AID 435003, 2010; in the data active = inhibition above about 50%
Shn3 3UTR inh: reduction of Shn3 3'UTR firefly luciferase signal, primary screen, Schnurri-3 inhibitor project, cell-based, Clone20 osteoblasts, set 2; Clone20 osteoblast Shn3 3'UTR firefly luciferase, 24 h; inhibition, % at 12.5 µM; hit rate 0.52% among 360,000;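 active = mean inhibition of at least 75% with every replicate also reaching 75%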
697 NFkB inh: inhibitors of PMA/ionomycin-induced NF-kB reporter, 697 cells, primary screen, B-cell NF-kB inhibitor project, cell-based, luminescence, uHTS | AID 435022, 2010 | inhibition, % at 4 µM | 697 B-cell NF-kB luciferase reporter, 16 h | hit rate 0.33% among 330,000; in the data active = inhibition above about 35%
Mdm2 MdmX PPI: inhibitors of human Mdm2-MdmX association, primary screen, cell-based, luminescence, split luciferase, SaOS-2, uHTS. SaOS-2 split-luciferase Mdm2/MdmX complementation. inhibition, % at 8 µM. hit rate 3% among 330,000. AID 485346, 2010;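 active = inhibition of at least 50% at 8 µM in the primary screen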
Gli-Sufu block: Gli-Sufu pathway antagonists, primary screen, luciferase luminescence, Sufu-KO-LIGHT cells, uHTS; Sufu-KO-LIGHT fibroblasts, Gli luciferase reporter luminescence; hit rate 0.74% among 340,000; inhibition, % at 5 µM;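 active = inhibition above about 55%, limit read from the data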
Jurkat NFkB conf: PMA/ionomycin-induced NF-kB reporter inhibitors, Jurkat retest, confirmation, T-cell NF-kB inhibitor project, cell-based, luminescence, single concentration. hit rate 27% among 2,700. shares compounds with Jurkat NFkB inh. Jurkat NF-kB luciferase, 16 h. AID 435020, 2010. inhibition, % at 4 µM;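 active = inhibition reaching about 45% at 4 µM in either replicate, limit read from the data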
697 NFkB conf: PMA/ionomycin-induced NF-kB reporter inhibitors, 697 retest, confirmation, B-cell NF-kB inhibitor project, cell-based, luminescence, single concentration; 697 B-cell NF-kB luciferase, 16 h; inhibition, % at 4 µM; shares compounds with 697 NFkB inh; hit rate 35% among 2,000; in the data active = inhibition mostly above about 28%, no sharp cut-off; inactive = mostly below about 22%
Mdm2-MdmX conf: Mdm2-MdmX complex disruptors, retested hits, confirmation, luminescence, single concentration | shares compounds with Mdm2 MdmX PPI | Mdm2-MdmX binding, luminescent assay | inhibition, % at 8 µM | hit rate 55% among 10,000; in the data active = inhibition above about 40%
FLuc counter: full-length luciferase signal inhibition, confirmation, counter-screen for Mdm2/MdmX interaction inhibitor project, cell-based, single concentration, SaOS-2; AID 504607, 2011; SaOS-2 full-length luciferase counterscreen, luminescence; shares compounds with Mdm2 MdmX PPI; hit rate 77% among 6,200; inhibition, % at 8 µM;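 active = mean inhibition at 8 µM reaching about 37%, which flags the compound as non-specific, limit read from the data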;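 note: p53-null SaOS-2 cells with luciferase driven by a doxycycline-inducible promoter; compound on cells about two nights before reading with doxycycline added after day one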
Hits are given with their value; i = inactive; nt = no result given. Sampled rows, rich in hits. Any-hit rate of the full collection: about 3.8%.

SMILES	Jurkat NFkB inh	Shn3 3UTR inh	697 NFkB inh	Mdm2 MdmX PPI	Gli-Sufu block	Jurkat NFkB conf	697 NFkB conf	Mdm2-MdmX conf	FLuc counter
CC(=O)Nc1cccc(-c2csc(Nc3ccc(Cl)cn3)n2)c1	i	i	i	i	i	i	nt	nt	nt
COc1ccc(OC)c(-c2nnc3n2N=C(c2ccc(OC)c(OC)c2)CS3)c1	58	i	i	66	i	i	nt	60	79
Cn1c(/C=N/Nc2nc3ccccc3[nH]2)nc2ccccc21	i	i	i	i	i	i	nt	nt	nt
CC1=C([N+](=O)[O-])C(c2cccc(Br)c2)C2=C(N1)c1ccccc1C2=O (centres undefined)	54	i	i	74	i	i	nt	66	84
Cc1ccccc1N1CC(O)(c2cccs2)[N+]2=C1CCCC2 (centres undefined)	i	i	i	i	i	nt	nt	nt	nt
CC(C)CC[n+]1ccccc1/C=C/c1ccc(N(C)C)cc1	90	i	i	80	88	49	nt	74	i
Cc1cc(C)c2c(N)c(C(=O)Nc3ccc(C)c(C)c3)sc2n1	i	i	i	i	i	i	i	nt	nt
Clc1ccccc1-c1nc(-c2ccc(Br)o2)no1	i	i	i	i	i	i	i	nt	nt
O=C(NN=Cc1c(O)ccc2ccccc12)c1ccc2c(c1)OCO2	67.0	88.8	i	88.2	i	82.4	nt	89.1	50.0
OCCN1CCN(CCCN2c3ccccc3Sc3ccc(Cl)cc32)CC1	i	i	i	i	i	nt	nt	nt	nt
CCN1CCN(S(=O)(=O)c2ccc(-c3cc(C)no3)s2)CC1	i	i	i	i	i	nt	nt	nt	nt
O=C1/C(=C/c2ccc(N3CCOCC3)o2)SC(=Nc2ccccc2)N1CCc1c[nH]c2ccccc12	91	97	i	100	i	i	nt	98	i
Cc1cc(NCCCn2ccnc2)n2ncc(-c3ccc(Cl)cc3)c2n1	i	i	i	60	i	i	nt	86	52
CCOC(=O)C(C)Oc1cccc2c(=O)n(CC(=O)NCc3ccc(F)cc3)ccc12 (centres undefined)	73	i	i	69	i	48	nt	61	88
O=C(Nc1ccc(Br)cc1)c1cc(-c2ccncc2)nc2ccccc12	57	i	i	62	i	i	nt	51	45
O=[N+]([O-])c1ccccc1-c1nc(-c2ccc(Br)o2)no1	i	i	i	i	i	nt	nt	nt	nt
O=c1[nH]c(CN2CCN(c3ccc(O)cc3)CC2)nc2scc(-c3ccc(Cl)cc3)c12	60	i	i	59	i	i	nt	54	58
COc1cccc(-c2nc(CS(=O)(=O)CC(=O)NC3CCCCCC3)c(C)o2)c1	i	i	i	i	i	nt	nt	nt	nt
COc1ccc(-c2nnc(SCC(C)C)o2)cc1	i	i	i	i	i	i	nt	nt	nt
COc1cccc(N/C=C/C(=O)c2ccc(C)cc2)c1	i	i	i	i	i	i	i	nt	nt
CN1CCN(c2ccc(-c3cccc(NC(=O)COc4ccc(Cl)cc4Cl)c3)nn2)CC1	i	i	i	i	i	i	nt	nt	nt
Cc1ccc2nc(-c3ccc(NC(=O)CCN4C(=O)c5ccccc5C4=O)cc3)sc2c1	i	i	i	i	i	i	i	nt	nt
Cc1ccc(Nc2nc(-c3ccc(F)cc3)cs2)nc1	i	i	i	i	i	i	nt	nt	nt
O=C(N/N=C\c1c(O)ccc2ccccc12)c1ccc(S(=O)(=O)N2CCCCC2)cc1	55.2	88.9	i	83.4	85.5	73.2	nt	86.4	54.6
COc1cccc(-c2cc3onc(-c4ccccc4)c3c(=O)n2C)c1	i	i	i	i	i	i	i	nt	nt
SMILES	Jurkat NFkB inh	Shn3 3UTR inh	697 NFkB inh	Mdm2 MdmX PPI	Gli-Sufu block	Jurkat NFkB conf	697 NFkB conf	Mdm2-MdmX conf	FLuc counter
CN(C(=O)OC(C)(C)C)c1ccc(-c2nc3ccccc3s2)cc1	69	i	66	88	90	90	48	90	i
COc1ccc(-c2cc3nc4n(c(=O)c3s2)CCCCC4)cc1	i	i	i	i	i	i	i	nt	nt
COc1ccccc1-c1nnc(Nc2nc3c(OC)cccc3s2)o1	87.6	i	i	58.9	89.1	i	nt	68.2	72.3
CCc1ccc(NC(=O)c2noc3c2CCCCC3)cc1	i	i	i	i	i	i	nt	nt	nt
Cc1ccc(C(=O)NCC(=O)OCc2nnc(-c3ccc([N+](=O)[O-])cc3)o2)s1	i	i	i	i	i	nt	nt	nt	nt
COc1ccc(-c2cc3nc(C)n(N)c(=O)c3s2)cc1	80	89	53	89	76	83	49	88	56
COc1ccc(C(=O)/C=C/c2ccccc2)c(OC)c1	i	i	i	i	i	nt	nt	nt	nt
O=C(Nc1ccc(Br)cc1F)c1ccc2c(c1)OCCO2	i	i	i	i	i	i	nt	nt	nt
O=C(N/N=C/c1ccc2c(c1)OCO2)c1cc(-c2ccncc2)nc2ccccc12	57	i	i	51	i	i	nt	44	59
O=C(N/N=C/c1ccc([N+](=O)[O-])o1)c1cc(-c2ccc(-c3ccccc3)cc2)nc2ccccc12	i	i	i	64	i	i	i	57	84
NC(=O)C1=CC2C3C=CC2(O)C(=O)OC3O1 (centres undefined)	nt	i	nt	nt	i	nt	nt	nt	nt
Cc1cccc(-n2nc(C(=O)c3ccco3)cc(-c3nc4ccccc4[nH]3)c2=N)c1	i	i	i	i	i	nt	nt	nt	nt
COc1ccc(CN2CCC2(C)C(=O)Nc2ccc(OC)c(OC)c2)cc1 (centres undefined)	nt	i	nt	nt	nt	nt	nt	nt	nt
Cc1ccc2c(c1)Cc1nc3ccccc3nc1-2	i	i	i	i	i	i	i	nt	nt
COc1cccc(CNC(=O)CSc2nc3ccc(C)cc3[nH]2)c1	i	i	i	i	i	nt	nt	nt	nt
CC(=O)Nc1ccc(S(=O)(=O)N2CCCc3ccccc32)cc1	63	i	i	58	i	i	nt	59	51
CCc1cccc2c(SC(C)C(=O)NCC3CCCO3)nc(-c3ccccc3)nc12 (centres undefined)	i	i	i	i	i	nt	nt	nt	nt
Cc1ccccc1NC1=C/C(=N\S(=O)(=O)c2cccs2)c2ccccc2C1=O	51	98	i	73	i	84	nt	100	51

Assay outcomes deposited in PubChem by several laboratories.
